Shiga toxin inh: blocks Shiga toxin action in Vero cells. actives 9.2% (n = 290,000). AID 2315. Vero cells, Shiga toxin protein synthesis inhibition reporter. inhibition, % at 38.7 µM; in the data active = inhibition mostly above about 28%, no sharp cut-off; inactive = mostly below about 43%; also: 0% is about no effect
LmPK inh: inhibitors of Leishmania mexicana pyruvate kinase; Q27686; purified LmPK, Kinase-Glo ATP luminescence, 1 h; Potency, µM (highest dose often 57.5 µM), without a hit: top-dose activity change, negative = inhibition, actives largely listed as inhibitors; actives 0.37% (n = 290,000); also: potency is read from the fitted curve at half-maximal effect; % is scaled to controls: 0 for no effect and ±100 for the full control effect
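ATP generated from ADP (0.1 mM) and PEP (0.5 mM) by 0.1 nM LmPK over 1 h at room temperature (pH 7.2 imidazole buffer) was detected by coupled luciferase luminescence. Values were normalized to uninhibited and no-enzyme wells.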
TbPYK inhibitor: blocks Trypanosoma brucei pyruvate kinase. Q57TT1. TbPYK enzyme, Kinase-Glo Plus ATP luminescence, 45 min. Potency, µM (highest dose often 76.8 µM), for inactives: top-dose activity, negative = inhibition, hits mostly inhibitors. actives 0.12% (n = 410,000); also: potency is read from the fitted curve at half-maximal effect; % is scaled to controls: 0 for no effect and ±100 for the full control effect; nearly all actives have a fitted effect of over 50% in size
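TbPYK + substrate in 50 mM TEA pH 7.2, 100 mM KCl, 10 mM MgCl2, 0.05% BSA, 0.01% Tween-20; cpd pinned; ADP 130 uM final; 45 min RT; Kinase-Glo Plus 10 min; luminescence endpoint.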
RE007 growth inh: less growth of the S. pombe RE007 Vpr strain. AID 651644. actives 0.21% (n = 360,000). S. pombe RE007 Vpr strain, BacTiter-Glo ATP luminescence, 24 h. Potency, µM (doses to about 92.2 µM), for the others: at the highest dose activity change, negative = less growth, most hits filed as inhibitors; active = well fitted falling curve with a large enough effect; inconclusive = small, poorly fitted or top-dose-only effect; inactive = no such curve, though single readings can be large or run the other way; also: potency is read from the fitted curve at half-maximal effect; % is scaled to controls: 0 for no effect and ±100 for the full control effect; nearly all actives have a fitted effect of over 50% in size
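Fission yeast RE007 carrying one integrated HIV-1 vpr copy, seeded at OD 0.01 in PMG+AL medium with 23 nL pinned compound. Grown 24 h at 30 degrees; viability read by BacTiter-Glo luminescence after 5 min.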
Cycloheximide cs: counter-screen for Shiga toxin inhibitors: cycloheximide protein synthesis inhibition. cell reporter, cycloheximide protein synthesis inhibition counterscreen. max response, %. actives 12% (n = 300,000). AID 2314; in the data active = max response mostly above about 13%, no sharp cut-off; inactive = mostly below about 14%; also: read at 38.3 µM for the half of the compounds with a filed dose; 0% is about no effect
Giardia FBPA inh: blocks Giardia fructose-bisphosphate aldolase activity | A8B2U2 | purified Giardia FBPA | Potency, µM (series often up to 59.6 µM), for the others: at the top dose activity, negative = inhibition, actives largely listed as inhibitors | actives 0.71% (n = 290,000) | AID 2451; also: potency is read from the fitted curve at half-maximal effect; % is scaled to controls: 0 for no effect and ±100 for the full control effect; nearly all actives have a fitted effect of over 55% in size
Target sequence (A8B2U2 whole entry, looked up): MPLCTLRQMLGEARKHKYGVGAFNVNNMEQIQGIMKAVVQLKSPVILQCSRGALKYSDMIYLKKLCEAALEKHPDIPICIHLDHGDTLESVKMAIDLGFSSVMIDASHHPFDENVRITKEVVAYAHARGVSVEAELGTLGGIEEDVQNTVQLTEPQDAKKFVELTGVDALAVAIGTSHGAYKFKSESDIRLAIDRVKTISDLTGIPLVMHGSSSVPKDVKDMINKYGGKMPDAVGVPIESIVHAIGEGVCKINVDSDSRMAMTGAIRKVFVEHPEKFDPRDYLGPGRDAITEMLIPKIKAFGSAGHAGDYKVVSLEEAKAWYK
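Giardia FBPA (40 nM reagent) was preincubated 10 min at RT with compound (up to 57.5 uM final), then substrate plus GAPDH/TPI/NAD/arsenate coupling system with diaphorase/resazurin was added; resorufin fluorescence (525/598 nm) was read after 20 min.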
* hit, by the source's call; ? = inconclusive; · = no result shown; + = active, no number; [ ] = dose if it differs, or a comment. The entries come from a sample that favours hits as a whole. Unless noted, calls follow the shape of the dose curve; as a rule, active = well fitted curve in the direction sought with a large enough effect; inconclusive = small, poorly fitted or top-dose-only effect, or another doubt; inactive = no such curve, though single readings can be large; an effect the other way counts as inactive or inconclusive.

SMILES	Shiga toxin inh	LmPK inh	TbPYK inhibitor	RE007 growth inh	Cycloheximide cs	Giardia FBPA inh
Cc1ccc(Cn2c(=O)n(CCCCC(=O)NCCc3ccc(Cl)cc3)c(=O)c3ccccc32)cc1	·	·	2%	·	·	·
Cc1ccc2c(=O)cc(C(=O)Nc3sc4c(c3C(=O)NCC3CCCO3)CCCC4)oc2c1C (centres undefined)	·	·	0%	·	·	·
Cc1ccc2cc3c(N)[nH]nc3nc2c1	14	0%	-12%	-5%	21*	4%
CSc1cccc(NC(=O)Nc2ccccc2C(N)=O)c1	39*	-23%	3%	·	47*	1%
C/C(=N\NC(=O)COc1ccc([N+](=O)[O-])cc1)c1ccco1	·	·	-6%	-1%	·	·
c1ccc(Oc2nc(-c3ccccn3)nc3ccccc23)cc1	35*	-5%	-5%	-17%	36*	-7%
CC(Sc1nnnn1C1CCCC1)C(=O)Nc1cccc(S(=O)(=O)N2CCOCC2)c1 (centres undefined)	·	·	0%	3%	·	·
COc1ccc(NCc2nc3ccccc3n2CCOc2ccc(C)cc2)cc1	47*	1%	-3%	?	28*	-15%
COc1ccc(-c2csc3nc(C)nc(N4CCN(c5ccc(C(C)=O)cc5)CC4)c23)cc1OC	65*	15%	-3%	4%	31*	-2%
COCC(C)NC(=O)COCc1cc(-c2ccc3c(c2)OCO3)on1 (centres undefined)	-6	10%	6%	-7%	-3	0%
Cc1ccc(NC(=O)CN2CCN(C(=O)c3ccco3)CC2)cc1S(=O)(=O)N(C)C	·	·	35%	-6%	·	·
O=C(O)c1nc2ccccc2nc1C(=O)O	81*	3%	-12%	-14%	46*	-17%
CCOC(=O)Cn1c(=O)n(CC2CCCO2)c2nc(-c3ccc(CC)cc3)nc(C(N)=O)c21 (centres undefined)	·	·	2%	·	·	·
Cc1c(CNCc2ccc(OC(C)C)cc2)c(C(=O)O)c(C)n1Cc1ccc(Cl)cc1	·	·	-23%	·	·	·
O=C(OCc1ccccn1)c1ccc(COc2ccc3ccccc3c2)o1	66*	5%	1%	2%	45*	1%
CC(Cc1ccccc1)C(=O)NCc1nc2ccccc2s1 (centres undefined)	30*	1%	-3%	3%	19*	4%
O=C(Nc1cccc(N2CCCC2)c1)c1cccs1	72*	3%	1%	-1%	27*	-25%
C/C(=N\NC(=O)c1csc2ccccc12)c1ccc(O)cc1	32	0%	2%	2%	18*	-8%
Cc1ccc(/C(N)=N/OC(=O)/C=C/c2ccccc2)cc1	55	0%	-2%	-24%	23*	2%
CC(C)[C@H](NS(=O)(=O)c1ccc2c(c1)OCCO2)C(=O)OCC(=O)Nc1ccccc1	45	1%	0%	-3%	14*	0%
O=C(O)c1ccc(NS(=O)(=O)c2cccc(C(=O)Nc3ccccc3[N+](=O)[O-])c2)cc1	-4	1%	-5%	-4%	6	2%
CCOC(=O)c1ccc(NC(=O)CCCc2nc(-c3ccccc3Cl)no2)cc1	·	·	-2%	·	·	·
C/C=C1\COC(C(=O)NCc2ccccn2)(C(F)(F)F)C=C1C=C(C)C (centres undefined)	3	·	·	·	18	-9%
Cc1c(Cl)cccc1NC(=O)CN1C(=O)COc2ccc(S(=O)(=O)N3CCCCCC3)cc21	·	·	6%	·	·	·
CCCN(CCC)C(=O)Cn1c(=O)n(CCCCCC(=O)NCc2ccccc2Cl)c(=O)c2sccc21	·	·	0%	·	·	·
SMILES	Shiga toxin inh	LmPK inh	TbPYK inhibitor	RE007 growth inh	Cycloheximide cs	Giardia FBPA inh
COc1ccc(C(=O)Nc2ccc3c(c2)OCCO3)c(OC)c1	·	·	-12%	-6%	·	·
CCOC(=O)Cc1cnc(NC(=O)CSc2nc(N)cc(=O)[nH]2)s1	-11	4%	-14%	6%	-2	1%
Cc1cc(C(=O)COC(=O)c2ccc[nH]c2=O)c(C)n1-c1ccc(Br)cc1	27*	0%	4%	3%	48*	18%
CCCS(=O)(=O)NC(=O)C1(C)CCCN(C(=O)COCc2ccccc2)C1 (centres undefined)	·	·	2%	2%	·	·
CC(=O)c1cc(-c2ccccc2)n(CCC(=O)Nc2cc(C)cc(C)c2)c1C	·	·	-14%[15.4 µM]	·	·	·
CCC1=[N+](C)CCn2c(C)ccc21	-5	-6%	0%	-4%	-3	3%
Cc1ccc(C(C)C)c(OCC(=O)NCC2(N(C)C)CCCCC2)c1	·	·	-4%	·	·	·
COc1cccc(CNC(=O)C(NS(=O)(=O)c2ccc3c(c2)CCN3C(C)=O)C(C)C)c1 (centres undefined)	29	2%	1%	3%	24*	·
O=c1[nH]nc(SCc2nc3ccccc3s2)n1C1CC1	103*	-18%	-4%	-1%	52*	-23%
C=CCOc1ccc(C2c3c(oc4ccccc4c3=O)C(=O)N2CCCN2CCOCC2)cc1 (centres undefined)	26	2%	-9%	-9%	-2	8%
CCOc1cc(/C=N/N=C2/NC(=O)C(CC(=O)O)S2)ccc1OCc1ccc(Cl)cc1 (centres undefined)	-1	13µM*	?	2%	-3	6%
COc1cccc(NC(=O)C(=O)NCC(c2cccnc2)N2CCN(c3ccccc3)CC2)c1 (centres undefined)	·	·	-2%	·	·	·
COc1cccc(N2CCN(C(=O)/C=C/c3ccco3)CC2)c1	60	-1%	0%	10%	41*	-25%
O=C(O)[C@H](Cc1c[nH]c2ccccc12)N1C(=O)C2=CCCC=C2C1=O	4	·	·	·	-3	4%
CC(C)c1ccc(NC(=O)/C(C#N)=C/c2ccncc2)cc1	18*	-13%	2%	8%	26*	·
COc1nc(NCc2ccco2)nc(N2CCC(C)CC2)n1	16	2%	2%	0%	-3	3%
CCOC(=O)c1cc(-c2ccc(C)cc2)nn1Cc1ccccc1	·	·	12%	·	·	·
Cn1cc(Cl)cc(C(=O)Nc2ccccc2)c1=O	59*	-8%	-2%	-14%	34*	5%
Cc1cccc(-n2ncc(C(=O)NCc3ccco3)c2C2CCN(C(=O)OC(C)(C)C)CC2)c1	·	·	6%[15.4 µM]	·	·	·
CCCCOc1ccc(-c2nnc(-c3ccncc3)o2)cc1	56	-6%	1%	-29%	17*	-1%
O=C(N/N=C/c1ccc2c(c1)OCO2)c1cccnc1	104*	-16%	-6%	2%	48*	6%
CN(c1ccc(C(=O)NCCSCc2c(F)cccc2Cl)cc1)S(C)(=O)=O	-7	1%	-20%	-8%	-10	4%
